How the values were obtained:
Experiment in all cases: DAPPL (digital affinity profiling via proximity ligation, sequencing); 10 mM Tris-HCl pH 7.5, 50 mM NaCl, 1 mM DTT, 4% glycerol, room temperature, 30 min; GST-TFs on glutathione beads, 16-mer random dsDNA library, 0.1% formaldehyde crosslink after washing; high values mean tight binding
Conditions in all cases: protein: recombinant; tags: N-terminal GST; dsDNA, one strand shown
ELK1 = molecular target: T1, ELK1 (Homo sapiens, UniProt P19419 1-428)
T1 sequence: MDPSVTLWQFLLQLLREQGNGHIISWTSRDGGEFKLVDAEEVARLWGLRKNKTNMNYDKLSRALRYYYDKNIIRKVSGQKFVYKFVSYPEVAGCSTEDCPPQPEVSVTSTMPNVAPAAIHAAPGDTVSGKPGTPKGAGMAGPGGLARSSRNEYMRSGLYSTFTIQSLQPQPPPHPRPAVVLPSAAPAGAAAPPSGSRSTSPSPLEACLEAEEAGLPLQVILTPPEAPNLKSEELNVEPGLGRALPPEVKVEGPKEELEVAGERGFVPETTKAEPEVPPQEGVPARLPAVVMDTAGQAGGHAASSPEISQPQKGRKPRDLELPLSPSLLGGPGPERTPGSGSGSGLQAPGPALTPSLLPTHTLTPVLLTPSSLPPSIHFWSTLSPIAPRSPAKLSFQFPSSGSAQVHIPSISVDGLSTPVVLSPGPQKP
How it was run: (§1)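 The binding signal reported is, for every hexamer, its read frequency for a factor over its read frequency for the tag-only sample. Reads came from pools of yeast-expressed, GST-fused human transcription factors on glutathione beads, barcoded with DNA and mixed with that sample, which were incubated with 200 nmole of a random double-stranded 16-mer DNA library in Tris/NaCl/DTT/glycerol buffer at room temperature for 30 min. After washing, the pools were crosslinked with 0.1% formaldehyde, proximity-ligated with BsaI/T4 ligase for 1 h at 37 °C, PCR-amplified and sequenced on an Illumina NextSeq500.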

GABPA = molecular target: T2, GABPA (Homo sapiens, UniProt Q06546 1-454)
T2 sequence: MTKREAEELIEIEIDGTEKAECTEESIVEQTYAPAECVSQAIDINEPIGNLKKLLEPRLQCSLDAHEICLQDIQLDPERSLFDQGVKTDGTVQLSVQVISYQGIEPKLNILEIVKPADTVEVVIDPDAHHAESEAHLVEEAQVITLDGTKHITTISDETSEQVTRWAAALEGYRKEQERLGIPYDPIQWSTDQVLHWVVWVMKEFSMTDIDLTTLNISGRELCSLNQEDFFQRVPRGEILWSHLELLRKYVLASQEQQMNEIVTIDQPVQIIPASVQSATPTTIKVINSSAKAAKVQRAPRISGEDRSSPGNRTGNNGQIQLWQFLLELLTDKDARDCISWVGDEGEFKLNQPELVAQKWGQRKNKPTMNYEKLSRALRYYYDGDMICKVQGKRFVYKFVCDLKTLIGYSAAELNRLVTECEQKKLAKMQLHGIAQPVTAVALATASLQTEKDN
How it was run: as §1

ERG = molecular target: T3, ERG (Homo sapiens, UniProt P11308 1-479)
T3 sequence: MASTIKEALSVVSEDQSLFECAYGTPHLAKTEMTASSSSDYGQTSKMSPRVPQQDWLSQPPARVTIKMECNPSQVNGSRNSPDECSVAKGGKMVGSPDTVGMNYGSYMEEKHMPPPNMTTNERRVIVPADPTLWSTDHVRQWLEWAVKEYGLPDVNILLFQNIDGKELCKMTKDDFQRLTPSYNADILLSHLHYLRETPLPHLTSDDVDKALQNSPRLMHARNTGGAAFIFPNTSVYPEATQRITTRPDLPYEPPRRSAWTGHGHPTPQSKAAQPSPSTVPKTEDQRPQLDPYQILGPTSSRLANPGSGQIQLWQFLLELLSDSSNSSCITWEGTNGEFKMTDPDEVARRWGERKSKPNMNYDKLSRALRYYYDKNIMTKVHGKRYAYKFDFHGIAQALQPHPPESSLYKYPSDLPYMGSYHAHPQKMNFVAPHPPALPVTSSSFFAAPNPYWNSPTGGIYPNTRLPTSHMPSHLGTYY
How it was run: as §1

ELF1 = ELF1 (Homo sapiens, UniProt P32519 1-619)
How it was run: as §1

EHF = molecular target: T4, EHF (Homo sapiens, UniProt Q9NZC4 1-300)
T4 sequence: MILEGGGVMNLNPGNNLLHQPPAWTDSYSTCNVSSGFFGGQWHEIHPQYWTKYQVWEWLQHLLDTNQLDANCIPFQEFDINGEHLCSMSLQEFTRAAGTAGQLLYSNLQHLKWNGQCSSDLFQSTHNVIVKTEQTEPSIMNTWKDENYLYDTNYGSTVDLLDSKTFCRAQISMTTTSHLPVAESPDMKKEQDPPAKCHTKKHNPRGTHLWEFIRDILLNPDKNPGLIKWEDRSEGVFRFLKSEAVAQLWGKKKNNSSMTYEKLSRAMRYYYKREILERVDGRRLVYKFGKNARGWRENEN
How it was run: as §1

SPIB = SPIB (Homo sapiens, UniProt Q01892 1-262)
How it was run: as §1

FEV = molecular target: T5, FEV (Homo sapiens, UniProt Q99581 1-238)
T5 sequence: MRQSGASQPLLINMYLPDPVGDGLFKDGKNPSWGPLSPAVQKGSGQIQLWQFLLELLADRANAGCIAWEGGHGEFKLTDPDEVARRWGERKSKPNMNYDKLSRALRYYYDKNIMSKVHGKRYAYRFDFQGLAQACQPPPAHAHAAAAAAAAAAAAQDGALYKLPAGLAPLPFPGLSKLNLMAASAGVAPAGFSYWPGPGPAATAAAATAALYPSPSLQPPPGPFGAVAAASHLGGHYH
How it was run: as §1

ETV5 = ETV5 (Homo sapiens, UniProt P41161 1-510)
How it was run: as §1

ELF4 = ELF4 (Homo sapiens, UniProt Q99607 1-663)
How it was run: as §1

ELK4 = molecular target: T6, ELK4 (Homo sapiens, UniProt P28324-2 1-405)
T6 sequence: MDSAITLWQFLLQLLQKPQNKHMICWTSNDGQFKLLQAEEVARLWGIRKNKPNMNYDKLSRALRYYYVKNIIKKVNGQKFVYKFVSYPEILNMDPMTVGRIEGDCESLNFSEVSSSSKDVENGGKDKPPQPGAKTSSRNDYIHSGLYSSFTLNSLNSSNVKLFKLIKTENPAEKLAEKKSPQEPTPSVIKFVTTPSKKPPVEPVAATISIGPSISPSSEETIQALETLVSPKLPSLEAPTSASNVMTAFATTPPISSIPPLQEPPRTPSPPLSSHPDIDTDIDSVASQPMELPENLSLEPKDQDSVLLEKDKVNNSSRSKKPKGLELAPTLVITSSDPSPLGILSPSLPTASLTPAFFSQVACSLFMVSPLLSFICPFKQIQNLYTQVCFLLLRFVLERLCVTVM
How it was run: as §1

SPIB, sequence (Q01892 whole entry): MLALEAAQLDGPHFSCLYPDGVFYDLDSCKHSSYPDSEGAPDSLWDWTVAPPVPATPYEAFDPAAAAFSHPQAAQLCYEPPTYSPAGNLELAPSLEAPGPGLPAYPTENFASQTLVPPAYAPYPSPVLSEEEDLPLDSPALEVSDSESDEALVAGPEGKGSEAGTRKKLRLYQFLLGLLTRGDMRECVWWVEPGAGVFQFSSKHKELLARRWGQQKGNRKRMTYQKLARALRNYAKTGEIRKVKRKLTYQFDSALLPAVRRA
ETV5, sequence (P41161 whole entry): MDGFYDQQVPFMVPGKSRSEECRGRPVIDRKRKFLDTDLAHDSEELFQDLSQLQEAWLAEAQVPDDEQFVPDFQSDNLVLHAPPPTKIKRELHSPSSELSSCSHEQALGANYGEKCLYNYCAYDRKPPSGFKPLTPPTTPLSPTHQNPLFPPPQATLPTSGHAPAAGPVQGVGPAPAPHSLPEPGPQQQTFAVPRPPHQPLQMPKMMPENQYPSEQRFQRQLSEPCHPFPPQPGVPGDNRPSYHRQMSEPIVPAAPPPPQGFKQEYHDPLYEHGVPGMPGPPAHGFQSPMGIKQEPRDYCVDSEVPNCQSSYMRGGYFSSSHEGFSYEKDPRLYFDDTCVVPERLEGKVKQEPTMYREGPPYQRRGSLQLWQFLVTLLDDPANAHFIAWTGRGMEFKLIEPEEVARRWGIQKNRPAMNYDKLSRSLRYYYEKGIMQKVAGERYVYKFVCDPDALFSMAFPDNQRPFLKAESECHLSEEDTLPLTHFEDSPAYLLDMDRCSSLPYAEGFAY
ELF4, sequence (Q99607 whole entry): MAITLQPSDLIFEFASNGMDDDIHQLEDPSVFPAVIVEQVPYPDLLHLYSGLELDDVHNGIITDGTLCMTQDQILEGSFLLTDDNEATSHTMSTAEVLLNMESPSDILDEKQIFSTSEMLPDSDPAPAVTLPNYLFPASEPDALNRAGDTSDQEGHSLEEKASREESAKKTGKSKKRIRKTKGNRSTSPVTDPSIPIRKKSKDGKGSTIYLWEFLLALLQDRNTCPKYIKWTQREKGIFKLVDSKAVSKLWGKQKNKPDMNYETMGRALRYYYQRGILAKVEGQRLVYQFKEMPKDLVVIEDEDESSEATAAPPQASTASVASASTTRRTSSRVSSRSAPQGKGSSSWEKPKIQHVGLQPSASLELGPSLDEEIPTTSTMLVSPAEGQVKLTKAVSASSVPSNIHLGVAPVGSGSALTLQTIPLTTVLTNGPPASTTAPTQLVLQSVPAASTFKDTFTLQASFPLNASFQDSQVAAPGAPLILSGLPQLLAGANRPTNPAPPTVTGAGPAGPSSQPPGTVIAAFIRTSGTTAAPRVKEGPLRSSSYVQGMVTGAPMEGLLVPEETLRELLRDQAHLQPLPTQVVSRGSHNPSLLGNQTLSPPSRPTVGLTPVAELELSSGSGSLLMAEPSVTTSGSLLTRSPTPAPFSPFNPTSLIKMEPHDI
ELF1, sequence (P32519 whole entry): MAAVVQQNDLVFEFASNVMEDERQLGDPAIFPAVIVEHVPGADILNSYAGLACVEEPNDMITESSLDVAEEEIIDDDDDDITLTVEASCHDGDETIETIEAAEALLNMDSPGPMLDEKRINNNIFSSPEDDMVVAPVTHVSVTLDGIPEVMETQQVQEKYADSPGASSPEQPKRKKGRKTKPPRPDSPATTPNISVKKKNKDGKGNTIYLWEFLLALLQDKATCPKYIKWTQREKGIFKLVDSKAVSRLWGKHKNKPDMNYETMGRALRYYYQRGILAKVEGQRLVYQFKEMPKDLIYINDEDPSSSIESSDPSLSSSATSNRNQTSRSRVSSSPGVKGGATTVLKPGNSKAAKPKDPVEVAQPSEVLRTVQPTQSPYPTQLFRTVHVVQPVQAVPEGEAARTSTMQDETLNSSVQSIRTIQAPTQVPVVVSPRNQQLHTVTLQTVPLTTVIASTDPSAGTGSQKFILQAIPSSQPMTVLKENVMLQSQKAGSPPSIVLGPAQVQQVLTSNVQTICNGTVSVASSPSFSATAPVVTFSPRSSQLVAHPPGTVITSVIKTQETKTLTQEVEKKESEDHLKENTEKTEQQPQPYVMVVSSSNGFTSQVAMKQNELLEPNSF

CCCAAA
binding signal (ELK1): 1.15 fold enrichment (6-mer frequency, TF over GST control) | binding signal (GABPA): 1.17 fold enrichment (6-mer frequency, TF over GST control) | binding signal (ERG): 1.13 fold enrichment (6-mer frequency, TF over GST control) | binding signal (ELF1): 1.18 fold enrichment (6-mer frequency, TF over GST control) | binding signal (EHF): 1.12 fold enrichment (6-mer frequency, TF over GST control) | binding signal (SPIB): 1.14 fold enrichment (6-mer frequency, TF over GST control) | binding signal (FEV): 1.08 fold enrichment (6-mer frequency, TF over GST control) | binding signal (ETV5): 1.07 fold enrichment (6-mer frequency, TF over GST control) | binding signal (ELF4): 1.17 fold enrichment (6-mer frequency, TF over GST control) | binding signal (ELK4): 1.06 fold enrichment (6-mer frequency, TF over GST control)
